# Hits are enriched below; roughly 2.2% of the tested compounds scored in any of these assays.
# TDP43 rescue: qHTS of TDP-43 Inhibitors | TDP-43 expressing yeast growth rescue, BacTiter-Glo, 24 h | Potency, µM (doses to about 46.1 µM), for the others: at the highest dose growth rescue (activation), usual class: activators | 1.8% of 410,000 active; further: % of control where 0% means no effect; nearly all actives have a fitted effect of over 50% in size
#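 Galactose-induced TDP-43 yeast, OD600=0.02, compound pinned; 24 hr, 30 deg C; BacTiter-Glo luminescence for growth. Inhibitors of TDP-43 toxicity read as activators.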
# FUS yeast rescue: qHTS for Suppressors of FUS Proteinopathy: Primary screen using FUS-linked yeast assay. AID 1347120, 2019. Potency, µM (titrated, usually from 76.6 µM), usual class: activators. S. cerevisiae FUS-expressing, growth rescue, OD600, 24 h. 0.24% of 390,000 active;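 further: plate controls were DMSO vehicle for no effect and reference control for full effect; nearly all actives have a fitted effect of over 55% in size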
#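 Yeast FUS proteinopathy model; galactose-induced FUS (2%), starting OD 0.005. Cpds in dilution series, 24hr, 30C, 99% humidity. Abs 600 nm growth. Pos ctrl CP55940 (top 92uM final); neg ctrl DMSO.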
# Mito fusion yeast: qHTS Assay for Small Molecule Inhibitors of Mitochondrial Division or Activators of Mitochondrial Fusion; S. cerevisiae fusion-defective mutant growth rescue, CellTiterGlo 48 h; Potency, µM (titrated, usually from 46.1 µM), for the others: top-dose growth rescue (activation), hits mostly activators; 0.23% of 320,000 active; further: % of control where 0% means no effect; nearly all actives have a fitted effect of over 45% in size
#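 Luminescent cell viability in 1536-well qHTS format served as the measure of rescued growth in ts fusion-mutant S. cerevisiae cultured on non-fermentable YPEG for 48 hours at 37C.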
# Abeta yeast res: qHTS for compounds that reverse cellular toxicity of Amyloid beta (A-beta) peptide in yeast: Primary Screen. yeast expressing A-beta42, growth rescue, OD600, 48 h; response scale: 0% DMSO, 100% iron-clioquinol control. Potency, µM (titrated, usually from 46.1 µM), hits mostly activators. 0.063% of 410,000 active. AID 1347071, 2019; further: nearly all actives have a fitted effect of over 55% in size
#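 Growth rescue measured by 600 nm absorbance after 48 h yeast culture at 30 C with compound. Values normalized between DMSO and an equimolar ferric chloride plus clioquinol control.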
# aSyn rescue: qHTS of alpha-syn Inhibitors; Yeast expressing alpha-synuclein, growth rescue, BacTiter-Glo, 24 h; Potency, µM (series often up to 46.1 µM), inactives show at the highest dose growth rescue (activation), most hits filed as activators; 0.14% of 370,000 active; AID 652106, 2013; further: % of control where 0% means no effect; nearly all actives have a fitted effect of over 65% in size
#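 Galactose-induced alpha-syn yeast (OD600=0.02, raffinose-pregrown) + pinned cpd, 24 hr, 30 deg C; growth by BacTiter-Glo luminescence. Growth restoration scores as activation.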
# * marks the source's active call; other numbers are inactive results; i = inactive; ? = inconclusive; . = not tested or not shown; [ ] = dose if it differs, or a comment. The call rests on the fitted dose curve; in most records, active means well fitted curve in the direction sought with a large enough effect; inconclusive means small, poorly fitted or top-dose-only effect, or another doubt; inactive means no such curve, though single readings can be large; an effect the other way counts as inactive or inconclusive. Potency means the concentration at half of the fitted maximal effect.
SMILES,TDP43 rescue,FUS yeast rescue,Mito fusion yeast,Abeta yeast res,aSyn rescue
O=C(Nc1ccc2c(c1)OCCO2)C1CC1c1ccccc1 (stereo not drawn),25µM*,.,17%,?,-20%
Nc1nc(N)c2[nH]c(-c3ccccc3)nc2n1,13µM*,i,-4%,i,-11%
Cc1nc2c(-c3ccc(F)cc3)cnn2c(N)c1-c1ccccc1,13µM*,i,-65%,i,-16%
COc1ccc(C(=O)C[n+]2ccc3c(c2)nc(Cc2ccccc2)n3C)cc1,.,i,.,.,.
c1ccc(CSc2ccc(-c3cccnc3)nn2)nc1,8%,i,3%,i,-2%
COCCCN1C(=O)[C@H](CC(=O)N2CCN(C(=O)C3CC3)CC2)[C@]2(C(=O)OC)CCCCC=C12,.,i,.,.,.
CCOC(=O)c1c(C(C)(C)C)oc2ccc(O)cc12,18µM*,i,4%,i,10%
N[C@H](C(=O)Nc1ccc(Cl)cc1C(=O)c1ccc[nH]1)c1ccccc1,.,i,.,.,.
Cc1onc(-c2ccccc2Cl)c1C(=O)Oc1cccc2cccnc12,18µM*,i,-4%,i,11%
Cn1cnc([N+](=O)[O-])c1S(=O)(=O)Nc1ccccc1,-17%,?,.,i,-4%
CCOC(=O)C1=C(c2ccccc2)Nc2ncnn2C1c1ccc(C(=O)O)cc1 (stereo not drawn),2%,i,-2%,i,0%
CCOC(=O)c1c(CN2CCOCC2)n(-c2ccccc2)c2cc(Br)c(OC)cc12,16µM*,i,-7%,i,-2%
O=C1CC(c2ccc(F)cc2)c2cc3c(cc2N1)CCC3 (stereo not drawn),-7%,i,11µM*,i,?
COC(=O)[C@]12C[C@H](CC(=O)NCCCCc3ccccc3)C(=O)N(Cc3ccc4c(c3)OCO4)C1=C[C@H](C(C)C)O[C@@H]2C1CC1,.,8.9µM*,.,.,.
CCOC(=O)N1CCN(C(=O)c2ccc3oc(CCCc4ccccc4)nc3c2)CC1,16µM*,i,8%,i,6%
CNC(=S)N/N=C/c1c(C(=O)OC)cnn1-c1ccc(Cl)cc1,.,i,.,.,.
COC(=O)[C@]12CCCCC=C1N(Cc1ccco1)C(=O)[C@H](CC(=O)N1CCN(C(=O)c3ccco3)CC1)C2,0%,i,.,i,0%
CC1=NNC(=O)C1CCC(=O)N/N=C/C(Br)=C/c1ccccc1 (stereo not drawn),12%,.,9%,i,13%
O=C(Cc1ccc(F)cc1)NCCc1csc(-c2cccc(F)c2)n1,11µM*,i,.,i,.
COc1cnc(-c2ccccn2)nc1Sc1ccccc1Cl,?,i,-4%,11µM*,3%
O=C(Oc1cc2oc(=O)cc(-c3ccccc3)c2cc1Cl)C1CCCCC1,3.5µM*,i,-2%,i[9.22 µM],4%
COc1ccc2c(-c3ccccc3)cc(SCC(=O)N(C)C)nc2c1,22µM*,i,-4%,i,-17%
COc1ccccc1C(=O)OCc1cc(=O)n2c(C)csc2n1,35µM*,i,.,i,.
CCCCOc1ccc(C(=O)NC2CCCCN(Cc3ccc(Cl)cc3)C2=O)cc1 (stereo not drawn),.,i,.,.,.
CSc1nc2ccccc2nc1N(C)S(=O)(=O)c1ccc(C)cc1,-18%,i,5%,i,-5%
SMILES,TDP43 rescue,FUS yeast rescue,Mito fusion yeast,Abeta yeast res,aSyn rescue
COC(=O)N1C(=O)[C@](Cc2ccccc2)(c2ccccc2)N1C(=O)OC,18µM*,i,2%,i,4%
CCOC(=O)c1sc(N)c(C(=O)OCC)c1C,?,i,2%,i,2%
Cc1ccc2nc(-c3ccco3)c(CC(C)(C)C)n2c1,11µM*,i,.,i,37%
Oc1ccc(/C=N/Nc2nccnc2Cl)c(O)c1,14%,.,0%,i,11µM*
Cc1cc2ncn(-c3ncnc4sc(C)c(C)c34)c2cc1C,?,i,3%,i,10%
CCOC(=O)c1cccc(NC(=O)CN(C)S(=O)(=O)c2ccco2)c1,.,i,.,.,.
COc1ccc(-c2csc3ncnc(N4CCN(c5cccc(Cl)c5)CC4)c23)cc1,3%,.,1%,i,7%
CCCN1CNc2c(c(=O)[nH]c(=S)n2CCc2ccc(OC)cc2OC)C1,.,.,.,.,-4%
CN(Cc1ccccc1)S(=O)(=O)c1cccc(C(=O)OCC2CCCCC2)c1,.,i,.,.,.
O=C(OC12CCCN(C1)/C(=C/c1ccc(Cl)cc1)C2)c1cccc(F)c1 (stereo not drawn),.,i,.,.,.
CCCN(C(=O)c1ccco1)c1nnc(-c2ccccc2C)s1,13µM*,i,26%,i,-18%
COC(=O)C1=C(C)N(Cc2ccccc2)C(=S)N[C@H]1c1ccccc1,13µM*,i,5%,i,21%
O=C(CN1CCN(Cc2ccccc2Cl)CC1)N/N=C/c1ccco1,-14%,i,3%,i,2%
CCOc1ccc(/C=N/n2c(-c3n[nH]c4c3CCC4)n[nH]c2=S)cc1,.,i,.,.,.
COc1ccc(N)c2c1C(=O)c1ccccc1C2=O,-68%,i,-3%,i,-47%
CC(=O)/C(N=Nc1nc2c([nH]1)c(=O)n(C)c(=O)n2C)=C(\C)O,-19%,2.2µM*,2%,i,-9%
COC(=O)c1sccc1S(=O)(=O)N1CCN(c2cccc(C)c2)C(C)C1 (stereo not drawn),14µM*,i,.,i,.
CCOC(=O)/C=C(\C)Sc1cc(=O)oc2ccccc12,14µM*,i,17%,i,-8%
O=C(COc1ccc(-n2cnnn2)cc1)Nc1ccccc1OC(F)F,4%,.,-3%,i,-6%
CC1Cc2cc(/C(O)=C3/C(=O)C(=O)N(CCCn4ccnc4)C3c3cccc([N+](=O)[O-])c3)ccc2O1 (stereo not drawn),14%,i,0%,i,-4%
O=C(COc1ccc(Cl)cc1)Nc1nnc(-c2ccc3c(c2)CCCC3)o1,?,i,?,i,29%
COc1cc(NC(=O)c2ccccc2)cc(OC)c1,0%,i,-3%,i,3.5µM*
O=C(COC(=O)Cc1ccc(Br)cc1)Nc1ccc(Cl)cn1,11µM*,i,.,?,-15%
